Rab9 prom act – Rab9 promoter activation. Potency, µM (top dose mostly 9.22 µM), for inactives: at the highest dose activation, negative = inhibition, most hits filed as activators. hit rate 2.8% among 320,000. Huh7 Rab9 promoter-luciferase reporter, luminescence, 24 h; note: % of control where 0% means no effect; nearly all actives have a fitted effect of over 60% in size
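Promoter activation is measured as luciferase luminescence in Huh7 cells stably transfected with a Rab9 promoter–luciferase construct, following 24 h compound exposure at 37 °C and 10 min reagent incubation at ambient temperature.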
KinaseGlo FLuc – counter-screen: inhibitors of Kinase-Glo firefly luciferase | Q27757 | Kinase-Glo luciferase, ATP luminescence, 8 min | Potency, µM (top dose mostly 38.3 µM), without a hit: at the highest dose activity change, negative = inhibition, hits mostly inhibitors | hit rate 0.28% among 200,000 | AID 1379; note: % is set by controls: 0 for no effect and ±100 for the full control effect; nearly all actives have a fitted effect of over 60% in size
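Inhibition of Kinase-Glo luciferase light generation was assessed at 10 uM ATP in pH 7.2 imidazole buffer, with luminescence measured after eight minutes at ambient temperature.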
FLuc modulator – counter-screen for miR-21 project: firefly luciferase inhibitors or activators; P08659; purified FLuc, Km substrates, luminescence inhibition; Potency, µM (doses to about 57.5 µM), for inactives: at the top dose activity change, negative = inhibition, actives largely listed as inhibitors; hit rate 6.9% among 360,000; AID 588342;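 note: plate controls were vehicle for no effect and reference inhibitor for full effect; nearly all actives have a fitted effect of over 55% in size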
Target sequence (P08659 whole entry, looked up): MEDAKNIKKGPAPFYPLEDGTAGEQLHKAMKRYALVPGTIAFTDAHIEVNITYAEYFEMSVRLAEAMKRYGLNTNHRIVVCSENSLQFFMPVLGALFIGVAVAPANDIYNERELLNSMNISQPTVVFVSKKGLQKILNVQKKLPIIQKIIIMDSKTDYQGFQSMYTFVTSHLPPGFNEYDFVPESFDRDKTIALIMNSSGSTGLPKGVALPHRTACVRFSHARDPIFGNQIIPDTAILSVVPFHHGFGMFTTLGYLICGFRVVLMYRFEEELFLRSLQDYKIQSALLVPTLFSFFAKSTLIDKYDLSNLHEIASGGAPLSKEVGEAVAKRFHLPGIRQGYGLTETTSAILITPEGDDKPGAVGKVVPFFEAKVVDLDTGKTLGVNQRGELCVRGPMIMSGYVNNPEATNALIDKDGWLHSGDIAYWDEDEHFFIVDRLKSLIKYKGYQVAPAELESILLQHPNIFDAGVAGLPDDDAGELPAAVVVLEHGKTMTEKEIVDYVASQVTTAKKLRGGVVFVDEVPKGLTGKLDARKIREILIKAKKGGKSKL
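Purified P. pyralis luciferase, 10 nM final, with Km-level 10 uM D-luciferin and 10 uM ATP in 50 mM Tris acetate pH 7.5, 10 mM Mg acetate, 0.01% Tween-20, 0.05% BSA; 6-point qHTS titration about 60 µM downward; luminescence read.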
NPC1 prom act – activates the NPC1 promoter. Huh7 NPC1 promoter luciferase reporter, 24 h. Potency, µM (series often up to 9.22 µM), inactives show top-dose activation, usual class: activators. hit rate 2.4% among 320,000. AID 485313; note: % of control where 0% means no effect; nearly all actives have a fitted effect of over 60% in size
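Readout is luciferase luminescence, reflecting NPC1 promoter activation in stably transfected Huh7 cells after 24 h compound exposure at 37 °C in reduced-serum medium with 10% FBS.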
SMN2 splice up – SMN2 splice variant enhancement | HEK293 SMN2-luciferase splicing reporter, luminescence, 30-36 h | Potency, µM (top dose mostly 46.1 µM), for inactives: at the highest dose activity change, positive = activation, actives largely listed as activators | hit rate 2.8% among 210,000 | AID 1458; note: % of control where 0% means no effect; nearly all actives have a fitted effect of over 55% in size
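qHTS luciferase splicing reporter: luminescence rises when SMN2 exon 7 is included in transfected HEK293 cells. Compound exposure lasted 30-36 h at 37C, with 4.5 mM final sodium butyrate as control, followed by a ONE-Glo read.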
The depositor's hits bear a star; u = inconclusive; x = no result shown; [ ] = remark or other dose. A selection: hits, their analogues and other compounds. The true share with any hit is near 7.3%. Calls come from the whole dose curve; as a rule, active = well fitted curve in the direction sought with a large enough effect; inconclusive = small, poorly fitted or top-dose-only effect, or another doubt; inactive = no such curve, though single readings can be large; an effect the other way counts as inactive or inconclusive. Potency is the fitted concentration of half-maximal effect.

SMILES	Rab9 prom act	KinaseGlo FLuc	FLuc modulator	NPC1 prom act	SMN2 splice up
COc1ccc(C2c3cc(OC)c(OC)cc3CC(=O)N2c2cccc(C#N)c2)cc1 (stereo unspecified)	x	x	2%	x	3%
CSc1cccc(NC(=O)c2[nH]c(C)c(C(C)=O)c2C)c1	u	x	17µM*	u	x
Cc1cc(/C=C2/C(=O)N(C)C(=S)N2C)ccc1N1CCCC1	u	-3%	4.8µM*	u	13µM*
Cc1ccc(C)c(NC(=O)N2CCC(N3CCN(Cc4ccc(F)cc4)C(=O)C3=O)CC2)c1	x	x	-4%	x	x
Cc1ccc2nc(C)cc(N/N=C/c3ccccc3O)c2c1	11%	x	-2%	22%	x
Cc1cccc(C(=O)NNC(=O)c2csc(N3CCOCC3)n2)c1C	1%	x	-14%	1%	x
Cc1nn(-c2ccccc2)c(Cl)c1/C=N/NC(=O)CCNc1n[nH]c(=O)[nH]c1=O	-10%	x	u	1%	x
Cn1c(-c2ccc3nc(N)sc3c2)nc2cc(N)ccc21	23%	15%	21µM*	u	7%
COc1ccc(/C=C/C(=O)Nc2sc3c(c2C(N)=O)CCC(C)C3)cc1OC (stereo unspecified)	x	x	-9%	x	1%
CC(C)(C)C(=O)N1CCN(c2nc3ccccc3s2)CC1	u	x	15µM*	2.5µM*	x
c1ccc(-c2nnc(SCCC3OCCCO3)o2)cc1	2.5µM*	-9%	15µM*	2.5µM*	11µM*
Cc1ccc(C)c(NC(=O)Cn2cc(S(=O)(=O)Cc3cccc(Cl)c3)c3ccccc32)c1	x	x	-2%	x	x
O=c1c2oc3ccccc3c2n(Cc2ccccc2F)c(=O)n1Cc1ccco1	x	x	0%	x	x
Fc1ccc(Nc2nc(N/N=C/c3ccco3)nc(N3CCCCC3)n2)cc1	-3%	-4%	27µM*	-8%	-24%
O=C(N/N=C/c1ccc[nH]1)c1ccc2c(c1)OCO2	12%	-11%	13µM*	-5%	u
CN(C)CCn1c(=S)[nH]c2ccccc2c1=O	1%	-1%	0%	14%	11%
Cc1nc2ccc(S(=O)(=O)Nc3cccc(-c4nc5cccnc5s4)c3C)cc2s1	-2%	-1%	u	-6%	-75%
CCOc1cc(C=O)ccc1OCC(=O)N1CCCC1	-3%	0%	2%	-10%	x
CCOC(=O)c1c(C)[nH]c(N=Nc2cccc(OC)c2)c1C	1.1µM*	-1%	1.7µM*	1.8µM*	14µM*
CC(=O)CCC(=O)N1CCCC(CNC(=O)c2ccc(-c3ccccc3)cc2)C1 (stereo unspecified)	25%	3%	11µM*	17%	x
CCOc1ccc(CN(CCc2ccc3c(c2)OCO3)Cc2cc(OC)cc(OC)c2)cc1	x	x	-1%	x	-24%
O=C(Nc1cccs1)Nc1ccc(Br)cc1F	-1%	-8%	12µM*	1%	0%
COc1cccc2sc(N(C)c3ccccc3)nc12	0.5µM*	-10%	0.85µM*	1.3µM*	8.9µM*
C(=N\Nc1nc2ccccc2s1)/c1cccs1	1.3µM*	-1%	0.85µM*	u	7.1µM*
COc1ccc(NC(=O)c2cc(F)cc(F)c2)cc1Cl	u	-7%	u	u	u
SMILES	Rab9 prom act	KinaseGlo FLuc	FLuc modulator	NPC1 prom act	SMN2 splice up
Cc1csc2c(N3CCN(C(=S)Nc4ccc(F)cc4F)CC3)ncnc12	-3%	x	24µM*	-1%	x
COc1ccccc1C(=O)O/N=C(\N)c1ccc(Cl)cc1	28%	-2%	21µM*	u	u
COc1ccc(-c2cc(C(F)F)n3ncc(C(=O)NCCCN4CCCC4=O)c3n2)cc1	-2%	-3%	1%	3%	3%
COc1ccc(CN(C(=O)c2oc3ccccc3c2C)C2CCS(=O)(=O)C2)cc1OC (stereo unspecified)	-1%	0%	8%	-2%	11µM*
O=C(N/N=C/C=C/c1ccccc1)c1ccccc1Br	-2%	-4%	u	4%	22%
CC1=C(C(=O)Nc2ccccc2C)C(c2cccs2)n2nc(SCc3ccccc3)nc2N1 (stereo unspecified)	x	x	2%	x	4%
CCCOc1ccc(C(=O)CCC(=O)OCC(=O)Nc2cccc(S(N)(=O)=O)c2)cc1	-6%	x	11µM*	0%	x
Cc1ccc(C(=O)O/N=C/c2c(Cl)n(C)c3ccccc23)cc1	0%	-5%	2.7µM*	0%	u
COCCNC(=O)c1ccc(-n2c(=O)c(=O)[nH]c3ccccc32)cc1	x	0%	x	x	x
COC(=O)c1ccc(NC(=S)NNC(=O)c2ccccc2)cc1	1%	1%	24µM*	5%	x
CC(C)C[C@@H](CC(=O)N[C@H](CC(=O)N[C@@H]1CCCC[C@H]1C(=O)N[C@H](CC(=O)N[C@@H](CCC(=O)O)CC(=O)O)Cc1ccccc1)C(C)C)NC(=O)[C@@H]1CNCC[C@H]1N	x	-1%	x	x	0%
Cc1ccc(C2=NN(C(=S)Nc3ccccc3)C(c3ccco3)C2)cc1 (stereo unspecified)	3.2µM*	1%	7.6µM*	2.8µM*	13µM*
CCC(=O)Nc1cccc(NC(=S)NC(=O)c2ccc(C)cc2)c1	1.6µM*	5%	6.7µM*	2µM*	10µM*
COc1cc(NC(C)=O)ccc1NC(=O)c1cc2ccccc2o1	u	x	3%	u	x
CCCc1cc(C(=O)Nc2c(C)nn(Cc3ccc(Cl)c(Cl)c3)c2C)no1	x	x	u	x	-45%
COc1cccc(CN(C)C(=O)c2ccccc2Sc2ccccc2C#N)c1OC	0.45µM*	x	8.5µM*	0.32µM*	x
COC(=O)c1ccc(C)cc1	x	x	x	x	8%
CCN=c1scc(C)n1/N=C/c1ccsc1	3.2µM*	-2%	17µM*	3.2µM*	u
COc1ccc(/C=C2\SC(=S)N(CCC(=O)N3CCOCC3)C2=O)cc1	-15%	x	u	-1%	x

High-throughput results as filed in PubChem BioAssay.
